This is one part of a sample in which hits are shown more often than they occur.
MmCpn inh – inhibitors of Methanococcus maripaludis chaperonin TRiC (MmCpn); Potency, µM (series often up to 76.9 µM), inactives show at the highest dose activity, negative = inhibition, hits mostly inhibitors; 330,000 tested, 0.031% active; purified Mm-Cpn ATPase, ADP Transcreener TR-FRET; AID 504842; note: % is set by controls: 0 for no effect and ±100 for the full control effect; nearly all actives have a fitted effect of over 80% in size
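ATP (10 uM final) was added to archaeal chaperonin (25 nM final) after 10 min exposure to test compound at 37°C; after 30 min further incubation, ADP was detected by competitive TR-FRET.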
ClpP mod – qHTS Assay for Activators of ClpP. ATP-dependent Clp protease proteolytic subunit (Bacillus subtilis (strain 168)), P80244. AID 651965, 2013. purified B. subtilis ClpP, FRET peptide cleavage, 20 min. Potency, µM (titrated, usually from 57.5 µM), for the others: at the highest dose activity change, negative = active. 340,000 tested, 1.9% active; active = well fitted falling curve with a large enough effect; inconclusive = small, poorly fitted or top-dose-only effect; inactive = no such curve, though single readings can be large or run the other way; note: the source files actives as falling curves though it sought activators and does not explain the sign; nearly all actives have a fitted effect of over 65% in size
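ClpP 10 microg/mL final, pH 8 Tris/KCl buffer with BSA, glycerol, Tween-20; compound pinned in; FRET-FV substrate; RT 20 min; Ex320/Em430; ΔFRET vs ADEP 5.8 microM, DMSO, no enzyme.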
USP2a inh – blocks human ubiquitin-specific protease USP2a. USP2 core, Ub-CHOP2 coupled fluorogenic reporter, 485/531. 330,000 tested, 0.01% active. Potency, µM (top dose mostly 38.3 µM), without a hit: top-dose activity change, negative = inhibition, usual class: inhibitors. O75604;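 note: plate controls were DMSO wells for no effect and full inhibition by NEM control for full effect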
Target sequence (O75604 whole entry, looked up): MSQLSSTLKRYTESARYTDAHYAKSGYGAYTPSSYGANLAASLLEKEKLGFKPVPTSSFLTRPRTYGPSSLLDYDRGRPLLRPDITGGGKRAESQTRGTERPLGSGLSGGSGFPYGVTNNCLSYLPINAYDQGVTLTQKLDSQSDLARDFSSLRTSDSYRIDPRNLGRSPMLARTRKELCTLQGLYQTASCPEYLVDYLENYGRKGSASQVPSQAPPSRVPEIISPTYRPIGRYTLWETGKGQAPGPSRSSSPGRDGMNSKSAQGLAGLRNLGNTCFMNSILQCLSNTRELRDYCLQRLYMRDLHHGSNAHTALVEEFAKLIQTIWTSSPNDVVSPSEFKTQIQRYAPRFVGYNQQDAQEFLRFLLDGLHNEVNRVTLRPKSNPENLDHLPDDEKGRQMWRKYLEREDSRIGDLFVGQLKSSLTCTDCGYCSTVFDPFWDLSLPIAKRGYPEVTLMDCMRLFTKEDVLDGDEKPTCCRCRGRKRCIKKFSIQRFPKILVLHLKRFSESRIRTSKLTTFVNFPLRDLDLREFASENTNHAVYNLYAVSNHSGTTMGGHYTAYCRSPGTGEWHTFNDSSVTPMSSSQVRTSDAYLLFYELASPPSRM
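USP2 core (10nM final) preincubated 30min RT with compound in 20mM Tris-HCl pH 8.0, 2mM CaCl2, 2mM beta-mercaptoethanol, 0.05% CHAPS; 25nM Ub-CHOP2 plus 25nM reporter substrate added, fluorescence (Ex485/Em531) read after 60min.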
Eya2 inh – Eya2 (human) phosphatase inhibition | O00167 | recombinant Eya2, OMFP fluorescence dephosphorylation (OMFP is methylfluorescein phosphate) | Potency, µM (titrated, usually from 76.9 µM), without a hit: at the highest dose activity, negative = inhibition, hits mostly inhibitors | 330,000 tested, 0.006% active; note: % is set by controls: 0 for no effect and ±100 for the full control effect
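Eya2 protein (added as 0.2 uM solution) was preincubated with compound for 10 min at ambient temperature in 50 mM HEPES pH 7.5, 50 mM NaCl, 5 uM MgCl2, 0.05% BSA, 1 mM DTT. OMFP (added at 50 uM) then reacted 10 min; fluorescence read at 485/525 nm.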
p53 reactivator – re-activators of mutant p53 | H1299 p53-A138V BP100-luciferase reporter, luminescence, 24 h | Potency, µM (top dose mostly 92.2 µM), for inactives: top-dose activity change, positive = activation, most hits filed as activators | 320,000 tested, 0.063% active; note: % of control where 0% means no effect; nearly all actives have a fitted effect of over 45% in size
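H1299 (p53-null), stable ts p53-A138V + BP100-Luc; 1000 cells/well, Opti-MEM/10% FBS; cpd 4 pt, 1:5; 24 h, 37 deg C, 5% CO2; detection reagent 10 min RT; luminescence.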
Integrin act MD – integrin-mediated muscular dystrophy alleviation activation | Potency, µM (series often up to 38.3 µM), for the others: at the top dose activation, most hits filed as activators | alpha7betagal myoblasts, beta-gal FDG fluorescence, 48 h | 350,000 tested, 0.064% active;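 note: 100% = response of the positive control SU9516; nearly all actives have a fitted effect of over 60% in size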
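alpha7betagal+/- myoblasts (passage 13, 250/well) treated 48 h at 37C with compounds at 1:260 dilution of DMSO stock. Lysed, then beta-galactosidase activity read as FDG fluorescence (ex 480/em 540) after 30 min, with pre-read for autofluorescence.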
An asterisk follows results filed as active; ? = inconclusive; · = no result given; [ ] = another dose, or the depositor's remark. Unless noted, calls come from the whole dose curve; as a rule, active = well fitted curve in the direction sought with a large enough effect; inconclusive = small, poorly fitted or top-dose-only effect, or another doubt; inactive = no such curve, though single readings can be large; an effect the other way counts as inactive or inconclusive. Potency is the fitted concentration of half-maximal effect.

SMILES | MmCpn inh | ClpP mod | USP2a inh | Eya2 inh | p53 reactivator | Integrin act MD
O=C(CC1N=C2c3ccccc3N=C(SCc3cccc(Cl)c3)N2C1=O)NC1CCCCC1 (centres undefined) | · | 35µM* | · | · | · | ·
N#CC1=C(N)N(c2ccccc2)C(c2ccccc2)C1(C#N)C#N (centres undefined) | -8% | 10µM* | -1% | -9% | -3% | 32%
N#Cc1c(N2CCN(C(=O)c3ccco3)CC2)nc(-c2ccccc2)c2c1CCCC2 | -4% | 14µM* | -11% | 8% | -17% | -28%
CC1Cn2c(nc3sc4c(c3c2=O)CCC4)N1CCO (centres undefined) | 1% | 18µM* | 0% | 0% | -5% | 16%
CN(C)c1ccc(/C=C/c2ccnc3ccccc23)c(N)c1 | · | 2% | · | · | · | ·
CC(C)CCN1CCNC(=O)C1CC(=O)N(C)CCCN1CCOCC1 (centres undefined) | -9% | 32µM* | 1% | -6% | 0% | -14%
COc1cccc(NC(=O)N2CCN(c3cccc(C)c3)C(C)C2)c1 (centres undefined) | 1% | 0% | -1% | -14% | 5% | 1%
CCC1CCCCN1Cc1nc2c(c(=O)n(C)c(=O)n2C)n1Cc1c(F)cccc1Cl (centres undefined) | · | -1% | · | · | · | ·
COCCn1cc(C(=O)N2CCN(C)CC2)c2c3ccccc3n(C)c2c1=O | -2% | 11µM* | -2% | 14% | -8% | -24%
CCc1ccccc1NC(=O)CCc1c(C)nc2cc(-c3ccccc3)nn2c1C | · | 4% | · | · | · | ·
CN=Cc1c(NC)nc2c(C)cccn2c1=O | -1% | 40µM* | 1% | -12% | -6% | -9%
c1ccc(CNc2ncnc3c2ncn3Cc2ccccc2)cc1 | · | 1% | · | · | · | ·
COc1ccccc1NC(=O)COC(=O)Cc1cccs1 | -1% | · | 2% | -6% | 2% | -5%
Cc1ccc2nc(SCC(=O)OCc3ccccc3)nc(=O)n2c1 | 3% | 28µM* | 1% | 20% | -1% | 15%
CC(C#N)Sc1ncnc2sc3c(c12)CCC3 (centres undefined) | 0% | 0% | -4% | 1% | -8% | -25%
Cc1cc(C)c2c(C)c(C(=O)NCc3ccncc3)oc2c1 | 0% | ? | 0% | -5% | -17% | -30%[7.66 µM]
Cc1nc2c(C(=O)NCCC(C)C)c[nH]n2c(=O)c1Cl | 0% | 32µM* | 3% | 2% | 1% | -26%
CCOC(=O)Cc1cc(-c2ccc(O)cc2)nc2ccc3ccccc3c12 | 0% | 32µM* | -2% | -35% | -9% | -17%
O=C(NCc1ccco1)c1ccc(COc2cccc3ccccc23)cc1 | 0% | 11µM* | 2% | -19% | 3% | 12%
CCOc1ccc(N(Cc2cc3ccc(C)cc3[nH]c2=O)S(=O)(=O)c2ccccc2)cc1 | -8% | 32µM* | -1% | -5% | -1% | -24%
Cc1cc(C)cc(OC(C)c2ccnc3nc(/N=C/N(C)C)nn23)c1 (centres undefined) | 1% | 28µM* | 2% | -3% | -1% | 4%[7.66 µM]
CCOc1ccccc1CNC(=O)c1ccc(Cn2c(SCc3ccccc3)nc3cccnc32)cc1 | · | 16µM* | · | · | · | ·
Cc1sc2nc(CSc3ccccc3)nc(N3CCN(C)CC3)c2c1C | -1% | -2% | 1% | -4% | -9% | -23%
CCCn1c(C)nc2c(c1=O)c1nc3ccccc3nc1n2CCC1=CCCCC1 | 0% | 32µM* | 1% | -25% | -7% | -9%
CCCOc1ccc(S(=O)(=O)Nc2ccccn2)c2ccccc12 | 0% | -2% | 2% | 8% | · | -10%
SMILES | MmCpn inh | ClpP mod | USP2a inh | Eya2 inh | p53 reactivator | Integrin act MD
CC(NC(=O)c1cccc(S(=O)(=O)N2CCN(Cc3ccccc3)CC2)c1)c1ccc(Br)cc1 (centres undefined) | 1% | 25µM* | -1% | 7% | -9% | -38%
Cc1cc(N(C)C)cc(C)c1C=O | · | 1% | · | · | · | ·
COC(=O)c1[nH]c2cccc(OC)c2c1NC(=O)CCN1CC(C)CC(C)C1 (centres undefined) | -3% | -19% | 2% | -2% | -3% | 5%
Cc1ccc(CNC(=O)c2ccccc2N)cc1 | -1% | 28µM* | 1% | -6% | 3% | 16%
O=C(CSC1=Nc2ccccc2C2=NC(CC(=O)NC3CCCCC3)C(=O)N12)Nc1ccc(F)cc1 (centres undefined) | · | 14µM* | · | · | · | ·
CN(C)c1ccc(/C=C2\C=Cc3ccccc32)cc1N | · | 0% | · | · | · | ·

Assay outcomes deposited in PubChem by National Center for Advancing Translational Sciences (NCATS).
